# Experimental data published in paper PMC8384837, “Expanding the binding specificity for RNA recognition by a PUF domain”.
# Numbering of substitutions follows the chain as printed.
# Experiments:
# Test in all cases: yeast three-hybrid, YBZ-1, SC-Leu-His + 0.5 mM 3-AT, 4 days
# Details in all cases: tags: N-Gal4 AD-HA kept; label: inside an RPR1-promoter hybrid RNA with tandem MS2 sites; ssRNA
# PUM1 PUF domain R8-QWS = PUM1 PUF domain R8-QWS (Homo sapiens, UniProt Q14671 828-1176, N1122Q;Y1123W;Q1126S)
# How it was run: (§1)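 A centromeric plasmid in strain YBZ-1 co-expressed Pumilio-1 PUF domain libraries, randomized at the three base-contacting residues of each repeat, with matching RNA elements; the strain carries a LexA–MS2 coat fusion and a HIS3 reporter. After four days on SC-Leu (input) or SC-Leu-His + 0.5 mM 3-AT (selection), the repeat regions were PCR-amplified and Illumina-sequenced. The interaction score is the log change in variant frequency from input to selection, using log2 and a pseudocount of 1 where absent.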
# PUM1 PUF domain R8-HWL = PUM1 PUF domain R8-HWL (Homo sapiens, UniProt Q14671 828-1176, N1122H;Y1123W;Q1126L)
# How it was run: as §1
# PUM1 PUF domain R3-CNY = PUM1 PUF domain R3-CNY (Homo sapiens, UniProt Q14671 828-1176, R936N;Q939Y)
# How it was run: as §1
# PUM1 PUF domain R6-SFQ = target: T1, PUM1 PUF domain R6-SFQ (Homo sapiens, UniProt Q14671 828-1176, N1043S;Y1044F)
# T1 sequence: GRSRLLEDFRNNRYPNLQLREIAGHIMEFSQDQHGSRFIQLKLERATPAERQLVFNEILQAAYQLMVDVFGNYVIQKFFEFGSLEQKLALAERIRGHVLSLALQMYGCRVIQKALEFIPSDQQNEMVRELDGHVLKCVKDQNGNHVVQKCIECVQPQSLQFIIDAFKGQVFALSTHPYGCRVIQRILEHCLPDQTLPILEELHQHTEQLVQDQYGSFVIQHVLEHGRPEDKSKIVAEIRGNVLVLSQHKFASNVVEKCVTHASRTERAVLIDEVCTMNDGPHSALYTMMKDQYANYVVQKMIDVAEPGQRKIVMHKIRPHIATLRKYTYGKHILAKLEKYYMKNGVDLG
# How it was run: as §1
# PUM1 PUF domain R6-HFG = target: T2, PUM1 PUF domain R6-HFG (Homo sapiens, UniProt Q14671 828-1176, N1043H;Y1044F;Q1047G)
# T2 sequence: T1 sequence with S216H, Q220G
# How it was run: as §1
# PUM1 PUF domain R8-VHR = PUM1 PUF domain R8-VHR (Homo sapiens, UniProt Q14671 828-1176, N1122V;Y1123H;Q1126R)
# How it was run: as §1
# PUM1 PUF domain R3-RDS = PUM1 PUF domain R3-RDS (Homo sapiens, UniProt Q14671 828-1176, C935R;R936D;Q939S)
# How it was run: as §1
# PUM1 PUF domain R4-GWY = PUM1 PUF domain R4-GWY (Homo sapiens, UniProt Q14671 828-1176, N971G;H972W;Q975Y)
# How it was run: as §1
# PUM1 PUF domain R3-LRC = PUM1 PUF domain R3-LRC (Homo sapiens, UniProt Q14671 828-1176, C935L;Q939C)
# How it was run: as §1
# PUM1 PUF domain R3-TME = PUM1 PUF domain R3-TME (Homo sapiens, UniProt Q14671 828-1176, C935T;R936M;Q939E)
# How it was run: as §1
# PUM1 PUF domain R7-RRM = PUM1 PUF domain R7-RRM (Homo sapiens, UniProt Q14671 828-1176, S1079R;N1080R;E1083M)
# How it was run: as §1
# PUM1 PUF domain R7-KRS = PUM1 PUF domain R7-KRS (Homo sapiens, UniProt Q14671 828-1176, S1079K;N1080R;E1083S)
# How it was run: as §1
# PUM1 PUF domain R8-HFS = PUM1 PUF domain R8-HFS (Homo sapiens, UniProt Q14671 828-1176, N1122H;Y1123F;Q1126S)
# How it was run: as §1
# PUM1 PUF domain R5-KGR = PUM1 PUF domain R5-KGR (Homo sapiens, UniProt Q14671 828-1176, C1007K;R1008G;Q1011R)
# How it was run: as §1
# PUM1 PUF domain R1-KLL = PUM1 PUF domain R1-KLL (Homo sapiens, UniProt Q14671 828-1176, S863K;R864L;Q867L)
# How it was run: as §1
# PUM1 PUF domain R7-KGS = PUM1 PUF domain R7-KGS (Homo sapiens, UniProt Q14671 828-1176, S1079K;N1080G;E1083S)
# How it was run: as §1
# PUM1 PUF domain R4-DWE = PUM1 PUF domain R4-DWE (Homo sapiens, UniProt Q14671 828-1176, N971D;H972W;Q975E)
# How it was run: as §1
sequence,measurement,setting,value
GGCUAGAACUAGUGGAUCCCCCGGCGCCCGGCGGCUCGAGCCCGGGUAAGUGUAAAUAGUCUGCAUGCCGCCGGGCGCCAUGCCUGCAGGUCGACUCUAGAAAACAUG,binding signal,PUM1 PUF domain R8-QWS,4.13 log2 enrichment (interaction score)
same,binding signal,PUM1 PUF domain R8-HWL,3.96 log2 enrichment (interaction score)
same,binding signal,PUM1 PUF domain R3-CNY,3.55 log2 enrichment (interaction score)
same,binding signal,PUM1 PUF domain R6-SFQ,2.98 log2 enrichment (interaction score)
same,binding signal,PUM1 PUF domain R6-HFG,5.43 log2 enrichment (interaction score)
same,binding signal,PUM1 PUF domain R8-VHR,3.13 log2 enrichment (interaction score)
GGCUAGAACUAGUGGAUCCCCCGGCGCCCGGCGGCUCGAGCCCGGGUAAGUGUAAUUAGUCUGCAUGCCGCCGGGCGCCAUGCCUGCAGGUCGACUCUAGAAAACAUG,binding signal,PUM1 PUF domain R3-RDS,2.88 log2 enrichment (interaction score)
GGCUAGAACUAGUGGAUCCCCCGGCGCCCGGCGGCUCGAGCCCGGGUAAGUGUAUAUAGUCUGCAUGCCGCCGGGCGCCAUGCCUGCAGGUCGACUCUAGAAAACAUG,binding signal,PUM1 PUF domain R4-GWY,5.08 log2 enrichment (interaction score)
GGCUAGAACUAGUGGAUCCCCCGGCGCCCGGCGGCUCGAGCCCGGGUAAGUGUAAGUAGUCUGCAUGCCGCCGGGCGCCAUGCCUGCAGGUCGACUCUAGAAAACAUG,binding signal,PUM1 PUF domain R3-LRC,3.66 log2 enrichment (interaction score)
same,binding signal,PUM1 PUF domain R3-TME,4.56 log2 enrichment (interaction score)
GGCUAGAACUAGUGGAUCCCCCGGCGCCCGGCGGCUCGAGCCCGGGUAAGUCUAAAUAGUCUGCAUGCCGCCGGGCGCCAUGCCUGCAGGUCGACUCUAGAAAACAUG,binding signal,PUM1 PUF domain R7-RRM,4.89 log2 enrichment (interaction score)
same,binding signal,PUM1 PUF domain R7-KRS,4.34 log2 enrichment (interaction score)
GGCUAGAACUAGUGGAUCCCCCGGCGCCCGGCGGCUCGAGCCCGGGUAAGCGUAAAUAGUCUGCAUGCCGCCGGGCGCCAUGCCUGCAGGUCGACUCUAGAAAACAUG,binding signal,PUM1 PUF domain R8-HWL,4.14 log2 enrichment (interaction score)
same,binding signal,PUM1 PUF domain R8-VHR,3.33 log2 enrichment (interaction score)
same,binding signal,PUM1 PUF domain R8-HFS,2.47 log2 enrichment (interaction score)
GGCUAGAACUAGUGGAUCCCCCGGCGCCCGGCGGCUCGAGCCCGGGUAAGUGUCAAUAGUCUGCAUGCCGCCGGGCGCCAUGCCUGCAGGUCGACUCUAGAAAACAUG,binding signal,PUM1 PUF domain R5-KGR,4.53 log2 enrichment (interaction score)
GGCUAGAACUAGUGGAUCCCCCGGCGCCCGGCGGCUCGAGCCCGGGUAAGUGUAAAUUGUCUGCAUGCCGCCGGGCGCCAUGCCUGCAGGUCGACUCUAGAAAACAUG,binding signal,PUM1 PUF domain R1-KLL,3.14 log2 enrichment (interaction score)
GGCUAGAACUAGUGGAUCCCCCGGCGCCCGGCGGCUCGAGCCCGGGUAAGUGUAAAUCGUCUGCAUGCCGCCGGGCGCCAUGCCUGCAGGUCGACUCUAGAAAACAUG,binding signal,PUM1 PUF domain R1-KLL,4.54 log2 enrichment (interaction score)
GGCUAGAACUAGUGGAUCCCCCGGCGCCCGGCGGCUCGAGCCCGGGUAAGUUUAAAUAGUCUGCAUGCCGCCGGGCGCCAUGCCUGCAGGUCGACUCUAGAAAACAUG,binding signal,PUM1 PUF domain R7-KGS,3.39 log2 enrichment (interaction score)
same,binding signal,PUM1 PUF domain R7-KRS,2.06 log2 enrichment (interaction score)
GGCUAGAACUAGUGGAUCCCCCGGCGCCCGGCGGCUCGAGCCCGGGUAAGUGUAGAUAGUCUGCAUGCCGCCGGGCGCCAUGCCUGCAGGUCGACUCUAGAAAACAUG,binding signal,PUM1 PUF domain R4-DWE,4.93 log2 enrichment (interaction score)
